RTF Ca sens act = cardiac RTF calcium sensitization | P19429+P45379 | AID 493008 | IANBD-labeled TnC RTF fluorescence at EC20 calcium; 0% EC20 calcium, 100% full calcium | actives 0.24% (n = 340,000) | activation, % at 7.2 µM;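 active = activation above the mean over all tested compounds plus 3 SD, cut at about 30% in these data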;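 also: rise in fluorescence read as greater calcium sensitivity of cardiac thin filaments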
Keap1 Nrf2 FP = disrupts human Keap1 binding to Nrf2 peptide; Keap1 Kelch-Nrf2 peptide fluorescence polarization, 1536-well; inhibition, % at 9.4 µM; actives 0.15% (n = 340,000); in the data active = inhibition above about 12%;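 also: human Keap1 Kelch domain with fluorescein labeled Nrf2 9mer peptide probe; higher means more block of Keap1 binding to Nrf2 peptide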
eLon inh = E. coli protease La inhibition | P0A9M0 | purified E. coli Lon protease, fluorescence polarization | inhibition, % at 7.94 µM | actives 0.42% (n = 360,000) | AID 602123; in the data active = inhibition above about 13%, passing the limit was not always enough
EBV gp42 inh = EBV gp42 inhibition; actives 0.42% (n = 220,000); inhibition, % (tested at 21.74 µM); Q1HVG2; AID 1085; Fluorescence polarization binding assay, mP read-out; in the data active = inhibition above about 50%
Cardiac RTF inh = cardiac RTF calcium desensitization; IANBD-labeled cardiac RTF, Ca2+ fluorescence; inhibition, % at 7.15 µM; actives 0.12% (n = 340,000); P19429+P45379;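 active = inhibition above the mean inhibition of all tested compounds plus 3 SD, cut at about 17% in these data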;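 also: assay run at fixed EC70 calcium of 1.6 mM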
C-LANA FP = KSHV C-LANA DNA binding inhibition; actives 0.078% (n = 340,000); inhibition, % at 9 µM; MBP-C-LANA/FAM-LBS DNA binding, fluorescence polarization;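 active = highest replicate inhibition at or above 60% at 9 µM, even if other replicates fall short; inactive = all replicates below 60% inhibition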
E coli Lon conf = E. coli Lon inhibition confirmation | shares compounds with eLon inh | purified E. coli Lon, fluorescence polarization | inhibition, % at 7.94 µM | actives 31% (n = 1,400); in the data active = inhibition above about 16%
Of the large screens only hits and unclear results are named; the others gave an inactive call (follow-up assays come after a bar, where shown). Rows were chosen to be rich in hits. Some 0.98% of all compounds tested hit in one or more screens of this group.

C1=C(c2c[nH]c3ccccc23)CCN(Cc2ccccc2)C1	none
O=c1[nH]c(O)c(/C=C2\C=Nc3ccc(OCc4ccccc4)cc32)c(=O)[nH]1	RTF Ca sens act 48, eLon inh 27 (no result: EBV gp42 inh) | E coli Lon conf 30
CCOC(=O)C1CCCN(c2ccc([N+](=O)[O-])c3nonc23)C1 (centres undefined)	RTF Ca sens act 393, eLon inh 193, EBV gp42 inh 127, C-LANA FP 90 | E coli Lon conf 186
O=C(NN=Cc1ccc(N(CCCl)CCCl)cc1)C(=O)c1c[nH]c2ccccc12	none (no result: EBV gp42 inh)
Cc1cccc(N=C2c3cc([N+](=O)[O-])ccc3-c3c2cc([N+](=O)[O-])cc3[N+](=O)[O-])c1	none (no result: EBV gp42 inh)
COC(=O)C1C2c3ccccc3C(c3ccccc32)C1(C)C(=O)OC (centres undefined)	none (no result: EBV gp42 inh)
COC1C(C)OC(OC2CC(C)(O)Cc3cc4c(c(O)c32)C(=O)c2c(O)cc3c(c2C4=O)OC2OC3(C)C(O)C(N(C)C)C2O)C(OC)C1(C)OC (centres undefined)	RTF Ca sens act 678, eLon inh active (no result: EBV gp42 inh) | E coli Lon conf 104
COc1ccc2[nH]c(C)c(CCNCc3cccnc3)c2c1	eLon inh 69 (no result: EBV gp42 inh) | E coli Lon conf 33
CCC1C2CC3C4N(C)c5ccccc5C45CC(C2C5O)N3C1O (centres undefined)	none (no result: RTF Ca sens act, Keap1 Nrf2 FP, EBV gp42 inh, Cardiac RTF inh, C-LANA FP)
COc1ccc(-n2nnnc2C(CCc2ccccc2)N2CCC(n3c(=O)[nH]c4ccccc43)CC2)cc1 (centres undefined)	none (no result: RTF Ca sens act, Keap1 Nrf2 FP, EBV gp42 inh, Cardiac RTF inh, C-LANA FP)
Cc1cc(-c2cc(C)c(N)c(C)c2)cc(C)c1N	none (no result: EBV gp42 inh)
Nc1c2c(nc3ccccc13)CCN(Cc1ccccc1)C2	eLon inh 198 (no result: EBV gp42 inh) | E coli Lon conf inactive
O=c1[nH]c(O)c(C=NCCc2ccccc2)c(=O)[nH]1	none
COc1cc(C(O)CNC(C)C)cc(F)c1OC (centres undefined)	eLon inh 23 (no result: EBV gp42 inh) | E coli Lon conf inactive
Cc1nc2cc([N+](=O)[O-])ccc2c(=O)n1-c1ccccc1[N+](=O)[O-]	eLon inh 15 | E coli Lon conf inactive
Cc1ccc(OC(=O)N(C)C[C@H]2OCc3cnnn3CCCC(=O)N([C@@H](C)CO)C[C@H]2C)cc1	none (no result: RTF Ca sens act, Keap1 Nrf2 FP, EBV gp42 inh, Cardiac RTF inh, C-LANA FP)
COc1ccc2cc(C(=O)C3CCCN(C4CCOCC4)C3)ccc2c1 (centres undefined)	eLon inh 103 | E coli Lon conf inactive
Cc1nc2cc([N+](=O)[O-])ccc2c(=O)n1-c1ccc(Br)cc1	none (no result: EBV gp42 inh)
CN1C[C@H](CO)C=C2c3cccc4[nH]cc(c34)C[C@H]21	eLon inh 84, EBV gp42 inh 58 | E coli Lon conf inactive
